Screening data as filed in PubChem BioAssay.
SRC1 TRFRET art – counter-screen for PPARgamma SRC-1 recruitment agonists: TR-FRET artefact; TR-FRET detection artefact counter-screen, emission ratio; active compounds read high; TR-FRET ratio at 8 µM; 99,000 compounds, 0.34% hits; in the data active = TR-FRET ratio above about 2300
PPARg SRC1 recr – agonists of human PPARgamma SRC-1 coactivator recruitment | P37231 | PPARgamma-SRC-1 coactivator recruitment biochemical assay | activation, % at 8 µM | 200,000 compounds, 0.41% hits | AID 631; in the data active = activation above about 19%;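 also: 0% = DMSO and 100% = reference agonist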
Target sequence (P37231 whole entry, looked up): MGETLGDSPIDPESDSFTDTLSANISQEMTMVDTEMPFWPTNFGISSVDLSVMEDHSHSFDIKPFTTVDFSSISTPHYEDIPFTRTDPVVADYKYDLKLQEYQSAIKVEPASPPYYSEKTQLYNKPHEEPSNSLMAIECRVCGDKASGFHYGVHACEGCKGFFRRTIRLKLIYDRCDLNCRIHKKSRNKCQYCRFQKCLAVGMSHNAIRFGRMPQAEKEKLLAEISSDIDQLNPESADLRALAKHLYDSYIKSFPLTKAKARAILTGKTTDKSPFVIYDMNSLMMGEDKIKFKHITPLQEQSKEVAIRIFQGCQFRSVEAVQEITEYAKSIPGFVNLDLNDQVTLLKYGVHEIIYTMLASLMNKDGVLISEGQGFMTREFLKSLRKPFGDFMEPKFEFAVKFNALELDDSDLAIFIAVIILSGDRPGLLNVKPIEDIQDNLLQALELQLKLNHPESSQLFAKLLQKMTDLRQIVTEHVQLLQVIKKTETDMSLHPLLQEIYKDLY
PPARg SRC-3 ag – PPARgamma-driven SRC-3 recruitment agonism. biochemical PPARgamma/SRC-3 coactivator recruitment assay. P37231. 200,000 compounds, 0.26% hits. activation, % at 8 µM; in the data active = activation above about 23%;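 also: 0% = DMSO and 100% = reference agonist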
PPARg SRC-2 ag – promotes SRC-2 coactivator recruitment by human PPARgamma; PPARgamma LBD-SRC-2 recruitment, biochemical; AID 1032; 200,000 compounds, 0.34% hits; activation, % at 8 µM; in the data active = activation above about 22%;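 also: 0% = vehicle and 100% = reference agonist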
TR-FRET SRC-2 ct – counter-screen for PPARgamma SRC-2 recruitment agonists: TR-FRET artefact. 200,000 compounds, 0.4% hits. TR-FRET ratio at 8 µM. active compounds read high
SRC3 TRFRET art – flags TR-FRET format artefacts in PPARgamma SRC-3 recruitment agonist screen | TR-FRET artefact counter-screen, PPARgamma/SRC-3 format; active compounds read high | 99,000 compounds, 0.39% hits | TR-FRET ratio at 8 µM
An asterisk follows results filed as active. Hits are enriched below; roughly 0.84% of the tested compounds scored in any of these assays. Rule as the data show it, unless noted: active = TR-FRET ratio above about 2000; inactive = the rest.

How did CSc1ccccc1NC(=O)c1cc(-c2cccnc2)nc2ccc(Br)cc12 do in these assays?
SRC1 TRFRET art: 1916; PPARg SRC1 recr: 7.5; PPARg SRC-3 ag: 8.9; PPARg SRC-2 ag: 2.6; TR-FRET SRC-2 ct: 1531; SRC3 TRFRET art: 2157*

How did CNC(=S)N1N=C(c2ccc(C)cc2)CC1c1ccc(N(C)C)cc1 (stereo not drawn) do in these assays?
SRC1 TRFRET art: 2359*; PPARg SRC1 recr: 5.2; PPARg SRC-3 ag: 3.5; PPARg SRC-2 ag: 5.2; TR-FRET SRC-2 ct: 1857; SRC3 TRFRET art: 2431*

How did Cc1cc(NC(=O)CN2C(=O)NC3(CCC(C)CC3)C2=O)no1 (stereo not drawn) do in these assays?
SRC1 TRFRET art: 2022; PPARg SRC1 recr: 5.0; PPARg SRC-3 ag: 5.1; PPARg SRC-2 ag: 22.3*; TR-FRET SRC-2 ct: 1764; SRC3 TRFRET art: 1468

What do the screens show for `O=C1OCCC1Sc1nnc(-c2ccc(Br)cc2)o1` (stereo not drawn)?
PPARg SRC1 recr: 2.6; PPARg SRC-3 ag: 2.4; PPARg SRC-2 ag: 23.9*; TR-FRET SRC-2 ct: 1523

What do the screens show for `CCn1c(COc2ccc(C)cc2)nc2ccccc21`?
SRC1 TRFRET art: 1632; PPARg SRC1 recr: 3.2; PPARg SRC-3 ag: 4.6; PPARg SRC-2 ag: 9.2; TR-FRET SRC-2 ct: 1781; SRC3 TRFRET art: 1634

How did Cc1ccc(S(=O)(=O)NCC(=O)OCC(=O)c2cccs2)cc1 do in these assays?
PPARg SRC1 recr: -0.8; PPARg SRC-3 ag: -1.8; PPARg SRC-2 ag: -2.8; TR-FRET SRC-2 ct: 1454

What do the screens show for `CCc1nc(SCC(=O)NCCc2ccccc2)c2oc3ccccc3c2n1`?
PPARg SRC1 recr: -4.2; PPARg SRC-3 ag: 2.8; PPARg SRC-2 ag: 12.9; TR-FRET SRC-2 ct: 2202*

What do the screens show for `CCC(C)/C(C)=N/NC(=O)c1ccc(COc2ccc(Cl)c(C)c2)cc1` (stereo not drawn)?
SRC1 TRFRET art: 1684; PPARg SRC1 recr: -0.1; PPARg SRC-3 ag: -1.4; PPARg SRC-2 ag: 5.9; TR-FRET SRC-2 ct: 1397; SRC3 TRFRET art: 1552

Results for CC(SC#N)C(=O)C12CC3CC(CC(C3)C1)C2 (stereo not drawn) ?
SRC1 TRFRET art: 1762; PPARg SRC1 recr: -1.6; PPARg SRC-3 ag: 2.3; PPARg SRC-2 ag: 7.7; TR-FRET SRC-2 ct: 1530; SRC3 TRFRET art: 1549

What do the screens show for `O=C(c1cc(COc2ccc(F)cc2Cl)on1)N1CCC(OCc2cccnc2)CC1`?
SRC1 TRFRET art: 2026; PPARg SRC1 recr: 9.4; PPARg SRC-3 ag: 4.1; PPARg SRC-2 ag: 4.0; TR-FRET SRC-2 ct: 1728; SRC3 TRFRET art: 1604

What do the screens show for `Cc1n[nH]c(C)c1S(=O)(=O)N(CC(=O)Nc1ccc2c(c1)OCCO2)c1ccc(C(C)C)cc1`?
PPARg SRC1 recr: 7.0; PPARg SRC-3 ag: 0.4; PPARg SRC-2 ag: 23.8*; TR-FRET SRC-2 ct: 1632

Results for O=C(N/N=C/c1ccco1)c1ccc(NC(=O)c2ccccc2Cl)cc1 ?
SRC1 TRFRET art: 2163; PPARg SRC1 recr: 13.1; PPARg SRC-3 ag: 3.4; PPARg SRC-2 ag: 6.7; TR-FRET SRC-2 ct: 1979*; SRC3 TRFRET art: 1694

How did COc1cc2c(C(=O)N3CCN(c4cccc(Cl)c4)CC3)cn(CC(C)C)c(=O)c2cc1OC do in these assays?
PPARg SRC1 recr: 1.9; PPARg SRC-3 ag: 7.7; PPARg SRC-2 ag: -7.6; TR-FRET SRC-2 ct: 1320

How did O=C(Nc1nc(-c2cccs2)cs1)c1cccc(S(=O)(=O)N2CCCCCC2)c1 do in these assays?
PPARg SRC1 recr: 3.1; PPARg SRC-3 ag: -1.0; PPARg SRC-2 ag: 2.3; TR-FRET SRC-2 ct: 2098*

What do the screens show for `COc1ccc(C2(CNC(=O)/C=C\c3ccco3)CCCC2)cc1OC`?
PPARg SRC1 recr: 40.8*; PPARg SRC-3 ag: -5.5; PPARg SRC-2 ag: 1.6; TR-FRET SRC-2 ct: 1498

How did CCN1CCC2(CC1)N=C(c1ccc(F)cc1)C(=S)N2 do in these assays?
SRC1 TRFRET art: 1797; PPARg SRC1 recr: 5.9; PPARg SRC-3 ag: 2.6; PPARg SRC-2 ag: 13.6; TR-FRET SRC-2 ct: 1979*; SRC3 TRFRET art: 1803

Results for O=C(CSCC(=O)N1CCCCC1)Nc1nc(-c2ccccc2)c(-c2ccccc2)s1 ?
SRC1 TRFRET art: 2010; PPARg SRC1 recr: 4.1; PPARg SRC-3 ag: 7.8; PPARg SRC-2 ag: 8.2; TR-FRET SRC-2 ct: 1498; SRC3 TRFRET art: 2244*

Results for O=C(COC(=O)c1cc(-c2cccc3ccccc23)nc2ccccc12)NC1CCS(=O)(=O)C1 (stereo not drawn) ?
SRC1 TRFRET art: 2123; PPARg SRC1 recr: 8.9; PPARg SRC-3 ag: 9.7; PPARg SRC-2 ag: 10.2; TR-FRET SRC-2 ct: 1761; SRC3 TRFRET art: 2043

Results for O=S(=O)(c1ccccc1)c1nc(-c2ccco2)oc1N1CCOCC1 ?
PPARg SRC1 recr: 26.1*; PPARg SRC-3 ag: 2.9; PPARg SRC-2 ag: 5.1; TR-FRET SRC-2 ct: 1561

Results for Cc1cc(C)n(CCc2nc(-c3ccco3)cs2)n1 ?
PPARg SRC1 recr: -5.5; PPARg SRC-3 ag: -3.1; PPARg SRC-2 ag: 6.3; TR-FRET SRC-2 ct: 1596

How did CC(C)c1nnc(NC(=O)c2cccc(NC(=O)C(F)(F)F)c2)s1 do in these assays?
SRC1 TRFRET art: 1816; PPARg SRC1 recr: 3.9; PPARg SRC-3 ag: 3.7; PPARg SRC-2 ag: 7.0; TR-FRET SRC-2 ct: 1976*; SRC3 TRFRET art: 1623

What do the screens show for `CC(=O)Nc1ccc(S(=O)(=O)NC2(C(F)(F)F)C(=O)Nc3c2c(=O)[nH]c(=O)n3Cc2ccco2)cc1` (stereo not drawn)?
SRC1 TRFRET art: 2200; PPARg SRC1 recr: 8.2; PPARg SRC-3 ag: 5.4; PPARg SRC-2 ag: 7.4; TR-FRET SRC-2 ct: 1690; SRC3 TRFRET art: 1647

Results for Cc1cc(C)c(NC(=O)c2cc(C(=O)O)ccc2C(=O)O)c([N+](=O)[O-])c1 ?
SRC1 TRFRET art: 1897; PPARg SRC1 recr: 5.5; PPARg SRC-3 ag: 1.1; PPARg SRC-2 ag: 5.3; TR-FRET SRC-2 ct: 1509; SRC3 TRFRET art: 1355

Results for COC(=O)c1ccc2c(=O)n(-c3ccccc3)c(=S)[nH]c2c1 ?
SRC1 TRFRET art: 1949; PPARg SRC1 recr: 0.8; PPARg SRC-3 ag: -0.3; PPARg SRC-2 ag: 0.3; TR-FRET SRC-2 ct: 1472; SRC3 TRFRET art: 1579

What do the screens show for `CCOC(=O)c1ccc(-n2c(CN3CCC(O)CC3)nc3ccc([N+](=O)[O-])cc3c2=O)cc1`?
SRC1 TRFRET art: 2178; PPARg SRC1 recr: -0.9; PPARg SRC-3 ag: -0.9; PPARg SRC-2 ag: 6.6; TR-FRET SRC-2 ct: 1479; SRC3 TRFRET art: 1600

What do the screens show for `Cc1ccc(C)c(SCC(=O)NCc2ccco2)c1`?
PPARg SRC1 recr: -2.0; PPARg SRC-3 ag: -0.1; PPARg SRC-2 ag: 10.6; TR-FRET SRC-2 ct: 1634

What do the screens show for `COc1ccc(C2CC(c3cccs3)=NN2C(=O)COC(=O)c2cncc(Br)c2)cc1OC` (stereo not drawn)?
SRC1 TRFRET art: 2246; PPARg SRC1 recr: 11.2; PPARg SRC-3 ag: 3.2; PPARg SRC-2 ag: 1.6; TR-FRET SRC-2 ct: 1406; SRC3 TRFRET art: 2284*

How did Cc1cc(=O)[nH]c(NCCO)n1 do in these assays?
SRC1 TRFRET art: 1889; PPARg SRC1 recr: -4.6; PPARg SRC-3 ag: -1.0; PPARg SRC-2 ag: -3.4; TR-FRET SRC-2 ct: 1714; SRC3 TRFRET art: 1394

Results for Clc1cccc2sc(N3CCN(c4ccccc4)CC3)nc12 ?
SRC1 TRFRET art: 2030; PPARg SRC1 recr: 1.4; PPARg SRC-3 ag: -1.3; PPARg SRC-2 ag: 28.1*; TR-FRET SRC-2 ct: 1671; SRC3 TRFRET art: 1618
